Experimental findings from PubChem BioAssay are described below.

Assay [1] is described as follows: inhibitors of TNFa-induced NFkB p65 translocation, primary screen, imaging, HUVEC, MLSMR starter and 10KST1 sets (AID 438;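 active = inhibition above 20% together with a positive visual image hit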;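 note: compound added about 3h40 before a 20 min TNFalpha stimulation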;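 for inhibition: signal is the nuclear over cytoplasmic p65 intensity ratio per well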). The note with it: HUVEC TNFa-induced p65 nuclear translocation; cell count: measured here: nuclei count (cytotoxicity indicator), at 2.08 µM; inhibition: at 2 µM, stronger effect = higher value, 0% TNFa-plus-vehicle, 100% no-TNFa wells.
Assay [2] in a line: reduction of polyQ htt aggregates in cells – imaging, exon1htt(103Q)mCFP cells, high-content imaging, primary screen (AID 483;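 active = visual image review flags a hit and inhibition of aggregation exceeds 20%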;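 note: compound exposure lasted 3 days before fixation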;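 for nuclei count: percent of the per-plate median nuclei count of sample wells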). The note with it: exon1htt(103Q)mCFP cell line, aggregate imaging, at 2 µM; inhibition of aggregation: stronger effect = higher value; nuclei count: measured here: cell count, toxicity.
Assay [3] is described as follows: endothelial E-selectin expression blockers – imaging, HUVEC, immunofluorescence, MLSMR starter and 10KST1 sets, primary screen (AID 487;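 active = visually confirmed hit in the image check and inhibition above 20%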;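 for inhibition: signal is fraction of cell area covered by stained E-selectin grains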;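 for nuclei count: 100% = median nuclei count of all wells on the same plate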). As to conditions: HUVEC TNFalpha-induced E-selectin immunofluorescence imaging, at 2 µM; inhibition: stronger effect = higher value; nuclei count: measured here: cell number, toxicity.
Assay [4] concerns the target Voltage-gated potassium channel subunit beta-2 (Rattus norvegicus) (UniProt P62483). The experiment in a line: inhibitors of rat Kvbeta2 reductase activity – biochemical, NADPH fluorescence, primary screen (AID 622;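 active = fluorescence slope higher than the sample average by over 3 SD, cut at about -0.22 in these data, passing the limit was not always enough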;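 note: slope of raw intensity against log time taken from 70 to 1610 s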). As to conditions: recombinant KvBeta, 4-cyanobenzaldehyde reduction, at 10 µM, stronger effect = higher value.
Assay [5] shares this target. Kind of assay: enhancers of rat Kvbeta2 NADPH turnover – biochemical, NADPH fluorescence, primary screen (AID 623).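 Note: fluorescence intensity change per second fitted from 20 to 320 s.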 As to conditions: Recombinant KvBeta, NADPH fluorescence decrease slope, 10 min; at 10 µM; stronger effect = lower value.
Assay [6] addresses Alpha-2C adrenergic receptor (Homo sapiens) (UniProt P18825). Kind of assay: compounds altering alpha2C-coupled GIRK flux – cell-based, HEK293 alpha2C/GIRK1/2, thallium flux, primary screen (AID 624;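 active = fluorescence slope after compound addition differing from the mean of all screened samples at 99.7% confidence, in either direction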;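 note: slope of fluorescence ratio to pre-addition baseline per second over 15 to 24 s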). As to conditions: thallium flux BTC fluorescence, at 10 µM, actives lie on both sides.
Assay [7] can be described thus: blockers of RIG-like receptor reporter activation – cell-based, Sendai virus stimulus, luciferase, 10K MLSCN set, TLR/RLR signaling modifier project, primary screen (AID 602276;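 active = inhibition at or above 50% at 10 µM; inactive = inhibition below 50%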;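 note: firefly luciferase from ISG56 promoter only with Renilla not read in this screen; 0% = Sendai virus plus DMSO and 100% = medium plus DMSO without virus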). As to conditions: HEK293 RL24 IRF3 luciferase reporter, at 10 µM, stronger effect = higher value. (In a reporter assay the amount or activity of a reporter protein is the signal.)
A short description of assay [8]: TLR3 IRF3 reporter activation blockers – cell-based, poly I:C stimulus, luciferase, 10K MLSCN set, primary screen (AID 602277;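 active = inhibition of the reporter signal at or above 50%; inactive = inhibition below 50%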). As to conditions: HEK293-TLR3 RL24 IRF3 luciferase reporter, at 10 µM, stronger effect = higher value.

The source made the active and inactive calls.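 Rule for the calls, unless noted: active = NADPH fluorescence slope more negative than the mean of all samples by about 3 SD, 99.7% confidence; inactive = the rest.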

Sequence of Voltage-gated potassium channel subunit beta-2 (Rattus norvegicus) (P62483 whole entry, looked up): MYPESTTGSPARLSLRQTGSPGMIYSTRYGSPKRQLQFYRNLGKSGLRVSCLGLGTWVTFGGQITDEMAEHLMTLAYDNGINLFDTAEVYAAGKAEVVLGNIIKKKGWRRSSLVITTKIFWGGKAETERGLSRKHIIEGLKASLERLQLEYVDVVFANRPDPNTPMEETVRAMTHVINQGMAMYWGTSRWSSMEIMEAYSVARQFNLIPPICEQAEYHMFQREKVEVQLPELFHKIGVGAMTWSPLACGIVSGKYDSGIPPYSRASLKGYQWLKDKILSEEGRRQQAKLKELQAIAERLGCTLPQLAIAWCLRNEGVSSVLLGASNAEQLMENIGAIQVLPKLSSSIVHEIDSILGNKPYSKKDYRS
Sequence of Alpha-2C adrenergic receptor (Homo sapiens) (P18825 whole entry, looked up): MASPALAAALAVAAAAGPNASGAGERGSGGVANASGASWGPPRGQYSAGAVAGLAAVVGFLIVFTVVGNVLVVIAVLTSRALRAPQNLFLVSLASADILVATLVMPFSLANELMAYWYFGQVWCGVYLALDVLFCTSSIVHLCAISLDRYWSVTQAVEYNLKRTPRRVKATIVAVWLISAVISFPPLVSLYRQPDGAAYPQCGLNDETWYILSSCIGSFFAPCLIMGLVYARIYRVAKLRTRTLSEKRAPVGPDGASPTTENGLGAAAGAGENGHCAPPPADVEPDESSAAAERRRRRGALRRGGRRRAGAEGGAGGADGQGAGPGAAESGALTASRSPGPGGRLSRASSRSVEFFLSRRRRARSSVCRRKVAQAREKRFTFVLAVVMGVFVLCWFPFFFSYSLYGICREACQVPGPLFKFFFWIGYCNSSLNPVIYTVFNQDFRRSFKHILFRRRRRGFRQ

In general, inhibition refers to the relative decrease from the control value, in per cent. For `C=CCn1c(SCn2nnc3ccccc3c2=O)nnc1-c1ccc(Br)cc1`, the cell count in assay [1] turned out to be 447. In addition, the inhibition in assay [1] is -8.7% (inactive); in assay [3] it was -30.7% (inactive); in assay [7] it was -1.43% (inactive); in assay [8], -21.1% (inactive). Also, the inhibition of aggregation in assay [2] was 6% (inactive). In addition, the nuclei count in assay [2] is 67.5%; in assay [3], 110%. Besides, the fluorescence slope in assay [4] is -0.328 (inactive). Besides, the NADPH fluorescence slope in assay [5] is -5.6e-05 (inactive). Also, in assay [6], the slope is 0.00508 (inactive).

For the compound `CCN(CC)CC(C)CNC(=O)CC(C(=O)N1CCc2ccccc21)n1ccnc1` (centres undefined), the cell count in assay [1] is 604. In addition, the inhibition is -10% (inactive) in assay [1], -125% (inactive) in assay [3], 3.93% (inactive) in assay [7] and 11% (inactive) in assay [8]. Further, the inhibition of aggregation in assay [2] was 10.7% (inactive). The nuclei count in assay [2] was found to be 98.5%; in assay [3] it was 110%. Moreover, the fluorescence slope in assay [4] was -0.464 (inactive). Further, the NADPH fluorescence slope in assay [5] is 6.1e-05 (inactive). For the same compound, the slope in assay [6] is 0.00462 (inactive).

As for `CC1(C)NC(=O)N(CC(O)COc2cccc(F)c2)C1=O` (centres undefined), the cell count in assay [1] amounted to 690. The inhibition in assay [1] was -1.1% (inactive); in assay [3], -65.7% (inactive); in assay [7] it was -5.23% (inactive); in assay [8], 19.5% (inactive). For the same compound, in assay [2], the inhibition of aggregation is 8.4% (inactive). Moreover, the nuclei count in assay [2] worked out at 72.2%; in assay [3], 105%. Moreover, in assay [4], the fluorescence slope is -0.592 (inactive). The NADPH fluorescence slope in assay [5] was -2.3e-05 (inactive). Besides, in assay [6], the slope was 0.00622 (inactive).

`COc1ccc(C(=O)NCC(=O)NC2=NCCS2)cc1`: in assay [1], the cell count turned out to be 772. Besides, the inhibition was -11.6% (inactive) in assay [1], -43.6% (inactive) in assay [3], 5.81% (inactive) in assay [7] and 28.4% (inactive) in assay [8]. The inhibition of aggregation in assay [2] is -22.1% (inactive). For the same compound, the results for the nuclei count in assay [2] and in assay [3] were 69.1% and 106%, respectively. Also, the fluorescence slope in assay [4] was -0.591 (inactive). For the same compound, in assay [5], the NADPH fluorescence slope was -5.5e-05 (inactive). For the same compound, in assay [6], the slope was 0.00756 (inactive).

As to `Cc1ccc2[nH]c3c(c2c1)CCc1cn[nH]c1-3`, the cell count in assay [1] amounted to 410. Besides, the inhibition in assay [1] is 5.1% (inactive); in assay [3] it was 27.4% (inactive); in assay [7], -22.4% (inactive); in assay [8] it was -73.4% (inactive). For the same compound, the inhibition of aggregation in assay [2] was -4.7% (inactive). For the same compound, the nuclei count was 71.7% in assay [2] and 105% in assay [3]. For the same compound, in assay [4], the fluorescence slope was -0.481 (inactive). Further, in assay [5], the NADPH fluorescence slope is -1.8e-05 (inactive). For the same compound, the slope in assay [6] was 0.00393 (inactive).

With `CCC(C)NC(=O)c1cn(CC)c2ccc(S(=O)(=O)N(C)C)cc2c1=O` (centres undefined), the cell count in assay [1] is 603. The inhibition is -11.6% (inactive) in assay [1], -70.7% (inactive) in assay [3], 19.1% (inactive) in assay [7] and 29.7% (inactive) in assay [8]. Moreover, the inhibition of aggregation in assay [2] was -11.6% (inactive). Moreover, the nuclei count in assay [2] was found to be 111%; in assay [3], 125%. Besides, the fluorescence slope in assay [4] was -0.376 (inactive). Further, the NADPH fluorescence slope in assay [5] is 1.4e-05 (inactive). In addition, the slope in assay [6] was 0.00604 (inactive).

On to `O=C(COc1ccc2ccccc2c1)N1CCCC1`, for which, in assay [1], the cell count stood at 315. For the same compound, the inhibition in assay [1] was -1.8% (inactive); in assay [3] it was -27.1% (inactive); in assay [7], -31.9% (inactive); in assay [8], -85% (inactive). Also, in assay [2], the inhibition of aggregation was 4% (inactive). Further, the nuclei count in assay [2] is 77.8%; in assay [3], 97.9%. In addition, in assay [4], the fluorescence slope was -0.28 (inactive). The NADPH fluorescence slope in assay [5] was -1.8e-06 (inactive). Also, the slope in assay [6] was 0.00518 (inactive).

For `COc1ccc(-c2ccc(Nc3ccc(S(=O)(=O)N4CCCC4)cc3)nn2)cc1OC`, in assay [1], the cell count was determined as 702. Further, the inhibition in assay [1] was -6.1% (inactive); in assay [3], -94.1% (inactive); in assay [7], -5.55% (inactive); in assay [8] it was -13.6% (inactive). Moreover, in assay [2], the inhibition of aggregation is -4.9% (inactive). In addition, the nuclei count in assay [2] worked out at 103%; in assay [3] it was 109%. Moreover, in assay [4], the fluorescence slope was -0.601 (inactive). Further, the NADPH fluorescence slope in assay [5] is -4.3e-05 (inactive). Also, the slope in assay [6] was 0.004 (inactive).

For `COC(=O)c1cc(S(=O)(=O)N2CCC(C)CC2)ccc1F`, the cell count in assay [1] was determined as 552. The inhibition was -17% (inactive) in assay [1], -24.3% (inactive) in assay [3], 15.3% (inactive) in assay [7] and 29.4% (inactive) in assay [8]. For the same compound, the inhibition of aggregation in assay [2] was -56.8% (inactive). The nuclei count in assay [2] came out at 112%; in assay [3] it was 104%. Besides, the fluorescence slope in assay [4] is -0.452 (inactive). In addition, the NADPH fluorescence slope in assay [5] was -0.000117 (inactive). In assay [6], the slope is 0.00608 (inactive).

Regarding `CCSc1oc(-c2cccs2)nc1S(=O)(=O)c1ccccc1`, the cell count in assay [1] was found to be 690. The inhibition is -6.7% (inactive) in assay [1], -16.9% (inactive) in assay [3], 14.5% (inactive) in assay [7] and 34% (inactive) in assay [8]. For the same compound, the inhibition of aggregation in assay [2] was -10.8% (inactive). In addition, the nuclei count in assay [2] is 101%; in assay [3], 104%. Moreover, in assay [4], the fluorescence slope was -0.56 (inactive). In addition, in assay [5], the NADPH fluorescence slope is -3.1e-05 (inactive). Also, in assay [6], the slope is 0.00698 (inactive).

Turning to `CCOC(=O)CNC(=O)CSc1nc(N)cc(N)n1`, in assay [1], the cell count turned out to be 434. Besides, the inhibition in assay [1] is 5.1% (inactive); in assay [3], -62.6% (inactive); in assay [7], 1.91% (inactive); in assay [8], 8.68% (inactive). The inhibition of aggregation in assay [2] is -0.1% (inactive). For the same compound, the results for the nuclei count in assay [2] and in assay [3] were 106% and 108%, respectively. For the same compound, in assay [4], the fluorescence slope was -0.385 (inactive). Moreover, the NADPH fluorescence slope in assay [5] was 2.9e-05 (inactive). The slope in assay [6] is 0.00537 (inactive).

Consider `Nc1nc(-n2cnnc2)nn1-c1ccccc1`, for which, in assay [1], the cell count amounted to 414. In addition, the inhibition in assay [1] is 5.5% (inactive); in assay [3], -44% (inactive); in assay [7], 4.93% (inactive); in assay [8], 4.43% (inactive). Besides, in assay [2], the inhibition of aggregation was -0.2% (inactive). The nuclei count in assay [2] was 97%; in assay [3], 118%. Also, the fluorescence slope in assay [4] was -0.366 (inactive). In addition, the NADPH fluorescence slope in assay [5] is -3e-05 (inactive). Besides, the slope in assay [6] is 0.0053 (inactive).

Regarding `CC(C)CCn1c(=O)c2ccccc2n2c(CN(C)Cc3ccccc3)nnc12`, the cell count in assay [1] came out at 486. Besides, the inhibition in assay [1] is -14.2% (inactive); in assay [3] it was -78.1% (inactive); in assay [7], 8.18% (inactive); in assay [8], 26.3% (inactive). In assay [2], the inhibition of aggregation is 0.2% (inactive). The figures for the nuclei count in assay [2] and in assay [3] were 101% and 170%, respectively. The fluorescence slope in assay [4] is -0.537 (inactive). Moreover, in assay [5], the NADPH fluorescence slope was 1.9e-05 (inactive). Further, the slope in assay [6] was 0.00576 (inactive).

Consider `Cc1ccc(-c2csc3ncn(-n4c(C)ccc4C)c(=O)c23)o1`, for which the cell count in assay [1] was found to be 575. Besides, the inhibition was 6.1% (inactive) in assay [1], 55.1% (active) in assay [3], -15.1% (inactive) in assay [7] and 12.5% (inactive) in assay [8]. Further, the inhibition of aggregation in assay [2] is -0.6% (inactive). Besides, the nuclei count in assay [2] was found to be 82.8%; in assay [3] it was 66.1%. Further, in assay [4], the fluorescence slope was -0.468 (inactive). Also, in assay [5], the NADPH fluorescence slope was 3.1e-05 (inactive). Also, in assay [6], the slope was 0.00663 (inactive).
